# Results as given in PubChem BioAssay (NCATS).
# Several values for one entry are separate records, joined by “and”; a condition that tells them apart may be missing. Identical values can stand only once. Records with an inconclusive call do not appear. Entries that show only a call come without a potency. Activity calls are given as the source filed them. Unless noted, calls follow the shape of the dose curve; as a rule, active = well fitted curve in the direction sought with a large enough effect; inconclusive = small, poorly fitted or top-dose-only effect, or another doubt; inactive = no such curve, though single readings can be large; an effect the other way counts as inactive or inconclusive.
# How the values were obtained:
# [1] = qHTS assay for cell viability of HEK293 cells (AID 743288); details: ATP luminescence (CellTiter-Glo), 18 h; max response: stronger effect = lower value; also: nearly all actives have a fitted effect of over 50% in size
# Outline: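 ATP luminescence (CellTiter-Glo) reports metabolically competent cell number after parental HEK293 cells, 2,000/well, were treated with DMSO-dissolved compounds for 18 h at 37 C; reagent incubation 30 min, room temperature.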
# [2] = qHTS assay for cell viability of the p53RE-bla HCT-116 cell line (AID 743292); also: nearly all actives have a fitted effect of over 55% in size
# Outline: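 After plating at 4,000 cells per well and a 5 h rest at 37 C, HCT-116 cells carrying p53RE-bla received test chemicals in DMSO. Sixteen hours later at 37 C, CellTiter-Glo was added and luminescence recorded following 30 min at room temperature.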
# [3] = qHTS assay to identify small molecule inhibitors of chordoma cells - UCH-1 (AID 1259355); also: nearly all actives have a fitted effect of over 55% in size
# Outline: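 A 48hr growth-inhibition format: each drug tested at 15 concentrations together with added auranofin, camptothecin, doxorubicin, rubitecan and topotecan, with cell viability quantified as CellTiter-Glo luminescence.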
# [4] = qHTS profiling of the MIPE4 collection as inhibitors of Plasmodium falciparum (3D7) proliferation (AID 743344; call rule not given here); details: P. falciparum 3D7 in erythrocytes, SYBR Green DNA fluorescence, 72 h; at 28.5 µM (top of the series)
# Outline: (§1)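 Parasite DNA was quantified by SYBR Green I fluorescence (ex 485, em 535 nm) after overnight lysis in saponin/Triton buffer at room temperature. Cultures at 0.3% parasitemia and 2.5% hematocrit were first exposed to compound for 72 h at 37 C; signals were normalised to artemisinin (0.29 uM) and vehicle wells.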
# [5] = qHTS profiling of the MIPE4 collection as inhibitors of Plasmodium falciparum (DD2) proliferation (AID 743345; call rule not given here); details: P. falciparum Dd2 in erythrocytes, SYBR Green DNA, 72 h; at 28.5 µM (top of the series)
# Outline: as §1
# [6] = qHTS profiling of the MIPE4 collection as inhibitors of Plasmodium falciparum (DD2) proliferation (Rep 2) (AID 743346; call rule not given here); details: P. falciparum Dd2 in erythrocytes, SYBR Green DNA, 72 h; at 28.5 µM (top of the series)
# Outline: as §1
# [7] = qHTS profiling of the MIPE4 collection as inhibitors of Plasmodium falciparum (HB3) proliferation (AID 743347; call rule not given here); details: P. falciparum HB3 in erythrocytes, SYBR Green DNA, 72 h; at 28.5 µM (top of the series)
# Outline: as §1
# [8] = qHTS profiling for inhibitors of Plasmodium falciparum (3D7) proliferation (AID 743322; call rule not given here;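 also: infected erythrocytes exposed to compound for 72 h before lysis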); details: P. falciparum 3D7 proliferation; at 28.7 µM (top of the series) unless noted
# Outline: as §1
# [9] = qHTS profiling for inhibitors of Plasmodium falciparum (DD2) proliferation (AID 743323; call rule not given here); details: lower = more inhibition; at 28.7 µM (top of the series) unless noted
# Outline: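 P. falciparum Dd2-infected erythrocytes (0.3% parasitemia, 2.5% hematocrit) exposed 72 h at 37 C, 5% CO2. Lysis with SYBR Green, overnight at room temperature, fluorescence 485/535 nm; normalized to 0.29 uM artemisinin and DMSO.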
# [10] = qHTS profiling for inhibitors of Plasmodium falciparum (HB3) proliferation (AID 743324); details: Plasmodium falciparum HB3 blood-stage proliferation; at 28.7 µM (top of the series) unless noted
# Outline: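 SYBR Green fluorescence (485 ex/535 em) of lysed cultures, incubated overnight at room temperature in the dark, quantifies parasite DNA. Infected erythrocytes at 0.3% parasitemia and 2.5% hematocrit were exposed 72 h; values normalized to DMSO and 0.29 uM artemisinin controls.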
smiles,measurement,setting,value
OB(O)O,max response,[1],-3.91% (inactive) and 5.45% (inactive)
same,outcome,[2],inactive
same,Potency,[3],inactive
CN[C@@H]1[C@H](O[C@H]2[C@H](O[C@H]3[C@H](O)[C@@H](O)[C@H](N=C(N)N)[C@@H](O)[C@@H]3N=C(N)N)O[C@@H](C)[C@]2(O)CO)O[C@@H](CO)[C@H](O)[C@H]1O,Potency,[3],inactive
O=C(Cc1cccs1)N[C@@H]1C(=O)N2C(C(=O)[O-])=C(C[n+]3ccccc3)CS[C@H]12,Potency,[3],inactive
OCC(O)CO,max response,[1],1.91% (inactive) and -2.54% (inactive)
same,outcome,[2],inactive
same,Potency,[3],inactive
CC(=O)[C@H]1CC[C@H]2[C@@H]3C=CC4=CC(=O)CC[C@@]4(C)[C@H]3CC[C@]12C,"parasite growth, % of DMSO control",[4],84.6%
same,"parasite growth remaining, % of DMSO control (lower = more inhibition)",[5],96.9%
same,"parasite growth, % of control (lower = inhibition)",[6],165%
same,"growth, % of control",[7],95.1%
same,Potency,[3],inactive
C[C@H](CCC(=O)O)[C@H]1CC[C@H]2[C@@H]3[C@H](O)C[C@@H]4C[C@H](O)CC[C@]4(C)[C@H]3C[C@H](O)[C@]12C,max response,[1],-4.94% (inactive)
same,outcome,[2],inactive
CC(C)CCC[C@@H](C)[C@H]1CC[C@H]2[C@@H]3CC=C4C[C@@H](O)CC[C@]4(C)[C@H]3CC[C@]12C,max response,[1],-8.56% (inactive)
same,outcome,[2],inactive
same,Potency,[3],inactive
O=C(O)[C@H]1C(=CCO)O[C@H]2CC(=O)N12,"parasite growth, % of DMSO control",[4],93.2%
same,"parasite growth remaining, % of DMSO control (lower = more inhibition)",[5],103%
same,"parasite growth, % of control (lower = inhibition)",[6],115%
same,"growth, % of control",[7],93.1%
same,Potency,[3],inactive
C[C@H](CCC(=O)O)[C@H]1CC[C@H]2[C@@H]3CC[C@@H]4C[C@H](O)CC[C@]4(C)[C@H]3C[C@H](O)[C@]12C,max response,[1],3.72% (inactive)
same,outcome,[2],inactive
same,Potency,[3],inactive
CC1=CC(=O)NS(=O)(=O)O1,max response,[1],-5.77% (inactive) and -0.759% (inactive)
same,outcome,[2],inactive
CCN(CC)C(=S)S,remaining parasite growth % (stronger effect = lower value),[8],87.7%
same,"activity, percent of control",[9],82.5%
same,"remaining proliferation (% of control), lower = more inhibition",[10],84.6%
same,Potency,[3],inactive
C[Si](C)(C)O[Si](C)(C)C,max response,[1],-0.467% (inactive)
same,outcome,[2],inactive
same,Potency,[3],inactive
CC(C)(C)CC(C)(C)c1ccc(OCCO)cc1,max response,[1],-25.1% (inactive)
same,outcome,[2],inactive
same,Potency,[3],inactive
